Earlier results in PubChem BioAssay AID977611.
The whole screen tested about 3,900 compounds, of which about 3,900 (100%) were called active. Cut-off not given; nearly all actives show Kd up to about 4200 µM. The set was probably picked from earlier hits. The list shows a part of the results. Starred links: 1 amine or outer side, 2 acyl side, 3 side chain; linkers in the order of their positions; H or OH if unused. Positions of bridges follow the written chain, without caps; N, C: chain ends. Bridge positions count the residues as written; N and C are the ends. Non-standard residues stand in square brackets, D forms with d. Square brackets hold non-standard residues; d marks the D form. Residues, ends and D or L forms follow the SMILES beside them. Peptide text beside a SMILES is read from it. X1 = O=C([C@H](Cc1ccc(O[P+](O)(O)O)cc1)N[*:1])[*:2]; Orn(CH(NH2)2) = NC(N)NCCC[C@H](N)C(=O)O; Pro(4,5-dehydro) = O=C(O)[C@@H]1CC=CN1

Assay: PubChem AID 977611
Details: PDB protein-ligand complexes, literature Kd

## CC(C)C[C@H](NC(=O)[C@H](CC(C)C)NC(=O)[C@H](CCC(=O)O)NC(=O)[C@@H]1CC=CN1C(=O)[C@H](C)NC(=O)[C@@H]1CCCN1)C(=O)NCC(=O)O (H-PA[Pro(4,5-dehydro)]ELLG-OH)
protein: anti-hinge rabbit antibody 2095-2, PDB entry 4o4y
  Kd: 15.5 nM (active)

## CC[C@H](C)[C@H](NC(=O)[C@@H](NC(=O)[C@@H](N)CC(C)C)C(C)C)C(=O)N[C@@H](C)C(=O)NCC(=O)N[C@@H](CC(N)=O)C(=O)N1CCC[C@H]1C(=O)N[C@@H](C)C(=O)N[C@@H](Cc1ccc(O[P+](O)(O)O)cc1)C(=O)N[C@@H](CCCNC(N)N)C(=O)N[C@@H](CO)C(=O)O (H-LVIAGNPA[X1][Orn(CH(NH2)2)]S-OH)
protein: PTB domain of insulin receptor substrate-1(IRS-1), PDB entry 1irs
  Kd: 6000 nM (active)

## CC(C)C[C@H](NC(=O)[C@H](CC(N)=O)NC(=O)[C@H](Cc1ccccc1)NC(=O)[C@@H](N)CO)C(=O)N[C@@H](C)C(=O)N1CCC[C@H]1C(=O)N[C@@H](CC(C)C)C(=O)NCC(=O)N[C@@H](CCCNC(N)N)C(=O)N[C@@H](CCCNC(N)N)C(=O)N[C@@H](CCCNC(N)N)C(=O)N[C@H](C(=O)N[C@@H](CCC(N)=O)C(=O)N[C@@H](CO)C(=O)N[C@@H](CCC(N)=O)C(=O)O)C(C)C (H-SFNLAPLG[Orn(CH(NH2)2)][Orn(CH(NH2)2)][Orn(CH(NH2)2)]VQSQ-OH)
protein: Telomeric repeat-binding factor 2(TRF2 TRFH domain), PDB entry 3bu8
  Kd: 120 nM (active)

## OC[C@H]1O[C@H](O[C@H]2[C@H](O)[C@@H](O)[C@@H](O[C@H]3[C@H](O)[C@@H](O)[C@@H](O[C@H]4[C@H](O)[C@@H](O)[C@@H](O)O[C@@H]4CO)O[C@@H]3CO)O[C@@H]2CO)[C@H](O)[C@@H](O)[C@@H]1O
protein: Outer membrane protein SusF, PDB entry 4fe9
  Kd: 990000 nM (active)

## O=C1O[C@H](CO)[C@@H](O[C@@H]2O[C@H](CO)[C@@H](O)[C@H](O)[C@@H]2O)[C@H](O)[C@@H]1O
protein: ABC transporter substrate-binding protein MnBP3, PDB entry 4pft
  Kd: 2.3 nM (active)

## C[C@H]1O[C@H](O[C@H]2[C@H](O)[C@@H](O)[C@@H](O[C@H]3[C@H](O)[C@@H](O)[C@@H](O)O[C@@H]3CO)O[C@@H]2CO)[C@H](O)[C@@H](O)[C@@H]1N[C@H]1CC(CO)[C@@H](O)[C@H](O)[C@H]1O (stereo partly specified)
protein: Carbohydrate ABC transporter substrate-binding protein, CUT1 family (TC 3.A.1.1.-) EUR_01830, PDB entry 4uac
  Kd: 288 nM (active)

## C[C@@H]1O[C@@H](O)[C@H](O)[C@H](O)[C@H]1O[C@H]1O[C@H](CO)[C@@H](O)[C@H](O[C@H]2O[C@H](C)[C@@H](O)C[C@H]2O)[C@@H]1O[C@H]1O[C@H](CO)[C@H](O)[C@H](O[C@@H]2O[C@@H](C)[C@H](O[C@H]3O[C@H](CO)[C@@H](O)[C@H](O[C@H]4O[C@H](C)[C@@H](O)C[C@H]4O)[C@@H]3O[C@H]3O[C@H](CO)[C@H](O)[C@H](O)[C@H]3O)[C@@H](O)[C@H]2O)[C@H]1O
protein: Bifunctional tail protein, PDB entry 3th0
  Kd: 75800 nM (active)

## O=P(O)(O)OC[C@H]1OC(O[C@@H]2O[C@H](CO)[C@@H](O)[C@H](O)[C@H]2O)[C@H](O)[C@@H](O)[C@@H]1O (stereo partly specified)
protein: trehalose operon repressor, PDB entry 1BYK
  Kd: 10000 nM (active)

## OC[C@H]1CNC[C@@H](O[C@H]2O[C@H](CO)[C@@H](O)[C@H](O)[C@@H]2O)[C@@H]1O
protein: GLYCOSYL HYDROLASE FAMILY 71 BxGH99, PDB entry 4v27
  Kd: 217 nM (active)

## OC[C@H]1O[C@H](O[C@H]2[C@@H](O)[C@@H](CO)O[C@@H](O[C@H]3[C@H](O)[C@@H](O)[C@H](O)O[C@@H]3CO)[C@@H]2O)[C@H](O)[C@@H](O)[C@H]1O
protein: PA-I GALACTOPHILIC LECTIN, PDB entry 2vxj
  Kd: 68000 nM (active)

## CC[C@H](C)[C@H](NC(C)=O)C(=O)N[C@@H](CO)C(=O)N[C@@H]1C(=O)N[C@@H](CCCN=C(N)N)C(=O)N[C@H]2CCCCNC(=O)CC[C@@H](C(=O)O)NC(=O)[C@@H]3CCC(=O)OC[C@H](NC(=O)[C@@H]4CCCN4C(=O)[C@H](Cc4ccc(O)cc4)NC2=O)C(=O)N[C@@H](CC(=O)O[C@@H]1C)C(=O)N[C@@H](Cc1c[nH]c2ccccc12)C(=O)N3 (Ac-ISTRKYPSDWEE-OH; ester 3-9, 8-11; lactam 5-12)
protein: Bovine Cationic trypsin, PDB entry 4ktu
  Kd: 685 nM (active)

## CC(=O)N[C@@H](C)C(=O)N[C@@H](CC(C)C)C(=O)N[C@H]1CSSC[C@@H](C(=O)N[C@@H](CCC(N)=O)C(=O)N[C@@H](Cc2ccccc2)C(=O)N[C@H](C(=O)N[C@@H](CCC(=O)O)C(N)=O)C(C)C)NC(=O)[C@H](Cc2ccc(O)cc2)NC(=O)[C@H](Cc2c[nH]c3ccccc23)NC(=O)[C@H](CCCNC(N)N)NC(=O)[C@H](CC(=O)O)NC(=O)[C@H](C(C)C)NC(=O)[C@H](CCCNC(N)N)NC(=O)[C@@H]2CCCN2C(=O)[C@H](CC(=O)O)NC(=O)[C@H](CC(=O)O)NC1=O (Ac-ALCDDP[Orn(CH(NH2)2)]VD[Orn(CH(NH2)2)]WYCQFVE-NH2; disulfide 3-13)
protein: des-gla factor viia (heavy chain), PDB entry 1dva
  Kd: 8.5 nM (active)

## C[C@@H]1NC(=O)[C@@H]2CSSC[C@H](NC(=O)CN)C(=O)N[C@@H](CSSC[C@@H](C(N)=O)NC(=O)[C@H](CCCNC(N)N)NC(=O)[C@H](Cc3c[nH]c4ccccc34)NC1=O)C(=O)N[C@@H](CO)C(=O)N[C@@H](CC(=O)O)C(=O)N1CCC[C@H]1C(=O)N[C@@H](CCCNC(N)N)C(=O)N2
protein: A-AChBP, PDB entry 2byp
  Kd: 0.88 nM (active)

## CC(C)C[C@H]1NC(=O)[C@@H](Cc2c[nH]c3ccccc23)NC(=O)[C@@H](CCC(N)=O)NC(=O)[C@@H](Cc2c[nH]c3ccccc23)NC(=O)[C@@H](CCC(=O)O)NC(=O)[C@H]2CCCN2C(=O)[C@@H](Cc2ccc(O)cc2)NC(=O)[C@@H](CC(=O)O)NC(=O)[C@H](NC(=O)[C@@H](C)NC(=O)CNC(=O)[C@H](N)CCCCN)CSSC[C@H](C(=O)N[C@H](C)C(=O)N[C@H](C)C(=O)O)NC1=O
protein: gp41 N-peptide, PDB entry 2r5b
  Kd: 2.5 nM (active)
protein: gp41 N-peptide, PDB entry 2r5d
  Kd: 0.07 nM (active)

## CC[C@H](C)[C@H](N)C(=O)N[C@H](C(=O)NCC(=O)NCC(=O)N[C@H]1CSSC[C@@H](C(=O)O)NC(=O)[C@H](CCC(=O)O)NC(=O)[C@H](CCC(=O)O)NC(=O)[C@H](CCCN=C(N)N)NC(=O)[C@H](CC(=O)O)NC(=O)[C@H](CCSC)NC(=O)[C@H](Cc2c[nH]c3ccccc23)NC(=O)[C@H](Cc2ccc(O)cc2)NC(=O)[C@@H]2CCCN2C1=O)[C@@H](C)CC (H-IIGGCPYWMDREEC-OH; disulfide 5-14)
protein: Hepatocyte growth factor HGF-Beta V495, PDB entry 4o3u
  Kd: 400 nM (active)

## CC(C)C[C@H](NC(=O)[C@@H]1CSSC[C@@H]2NC(=O)[C@H](CC(N)=O)NC(=O)[C@@H](N)CSSC[C@H](NC(=O)[C@H](CC(C)C)NC(=O)[C@H](Cc3ccccc3)NC(=O)[C@H]([C@@H](C)O)NC(=O)[C@H](CCC(=O)O)NC(=O)[C@@H]3CCCN3C(=O)[C@H](C)NC(=O)[C@H](CCCCN)NC2=O)C(=O)N[C@@H](Cc2ccc(O)cc2)C(=O)N[C@@H](Cc2c[nH]c3ccccc23)C(=O)N[C@@H](CCCNC(N)N)C(=O)N1)C(=O)N[C@@H](CCC(N)=O)C(=O)N[C@@H](Cc1c[nH]cn1)C(N)=O (H-CNCKAPETFLCYW[Orn(CH(NH2)2)]CLQH-NH2; disulfide 1-11, 3-15)
protein: E3 ubiquitin-protein ligase Mdm2, PDB entry 3iux
  Kd: 25.1 nM (active)

## N#Cc1c(O)c2c(-c3ccc(Br)cc3)c(Br)sc2[nH]c1=O
protein: 5'-AMP-activated protein kinase catalytic subunit AMPK alpha1-belta1-gamma1, PDB entry 4qfs
  Kd: 900 nM (active)

## N#Cc1c(O)c2c(-c3ccc(-c4ccccc4O)cc3)c(Cl)sc2[nH]c1=O
protein: 5'-AMP-activated protein kinase catalytic subunit AMPK alpha1-belta1-gamma1, PDB entry 4qfr
  Kd: 7.4 nM (active)

## Cc1nc2c(=O)[nH]c(=O)[nH]c2n(C[C@H](O)[C@H](O)[C@H](O)CO)c1=O
protein: Major histocompatibility complex class I-related gene protein, PDB entry 4l4v
  Kd: 1650 nM (active)

## CCNc1cc2c(cc1C)C(c1ccccc1C(=O)OCC)c1cc(C)c(NCC)cc1O2
protein: Putative regulatory protein, PDB entry 3vvz
  Kd: 26400 nM (active)

## C[C@@H](O)CN1CC2=C(C1)c1ccccc1Nc1ccccc12
protein: Renin, PDB entry 4gj9
  Kd: 500000 nM (active)

## CC[C@H](C)[C@H](NC(=O)CNC(=O)[C@@H](N)CCC(N)=O)C(=O)N[C@H](C(=O)N[C@@H](CCCCN)C(=O)N1CCC[C@H]1C(=O)N[C@@H](C)C(=O)N[C@H](C(=O)N[C@@H](CCCNC(N)N)C(=O)N[C@@H](CCCNC(N)N)C(=O)N[C@@H](CC(C)C)C(=O)N[C@@H](C)C(=O)N[C@@H](CCCNC(N)N)C(=O)N[C@@H](CCCNC(N)N)C(=O)NCC(=O)O)[C@@H](C)CC)[C@@H](C)O (H-QGITKPAI[Orn(CH(NH2)2)][Orn(CH(NH2)2)]LA[Orn(CH(NH2)2)][Orn(CH(NH2)2)]G-OH)
protein: Histone-binding protein RBBP7, PDB entry 3cfs
  Kd: 1100 nM (active)

## CC[C@H](C)[C@H](NC(=O)CNC(=O)[C@H](CCC(N)=O)NC(=O)[C@@H](NC(=O)[C@H](CC(N)=O)NC(=O)[C@@H](N)CC(=O)O)[C@@H](C)CC)C(=O)N[C@H](C(=O)N[C@@H](CCCCN)C(=O)N1CCC[C@H]1C(=O)N[C@@H](C)C(=O)N[C@H](C(=O)N[C@@H](CCCNC(N)N)C(=O)N[C@@H](CCCNC(N)N)C(=O)N[C@@H](CC(C)C)C(=O)N[C@@H](C)C(=O)N[C@@H](CCCNC(N)N)C(=O)N[C@@H](CCCNC(N)N)C(=O)NCC(=O)O)[C@@H](C)CC)[C@@H](C)O (H-DNIQGITKPAI[Orn(CH(NH2)2)][Orn(CH(NH2)2)]LA[Orn(CH(NH2)2)][Orn(CH(NH2)2)]G-OH)
protein: Histone-binding protein RBBP7, PDB entry 3cfv
  Kd: 900 nM (active)

## O[C@@H]1[C@H](O)CO[C@](O)(CO[P+](O)(O)O)[C@H]1O
protein: GLUCOKINASE REGULATORY PROTEIN, PDB entry 4bb9
  Kd: 1000 nM (active)

## O=C(NCCC1C=CCCC1)Nc1ccc2nnsc2c1 (stereo unspecified)
protein: Protein arginine N-methyltransferase 3, PDB entry 3smq
  Kd: 9500 nM (active)

## OC[C@H]1O[C@@H](Oc2ccc([C@@H](c3ccc(O)c(Cl)c3)c3ccccc3S(O)(O)O)cc2Cl)[C@H](O)[C@@H](O)[C@H]1O
protein: PA-I galactophilic lectin, PDB entry 4lk6
  Kd: 6300 nM (active)

## C/C(=C/C=C/C(C)=C/C(=O)O)Cc1cccc2ccc(C)cc12
protein: Retinoic acid receptor RXR-alpha, PDB entry 4poj
  Kd: 8 nM (active)

## NCc1ccc2occc2c1
protein: CATIONIC TRYPSIN, PDB entry 4ab9
  Kd: 466000 nM (active)

## NC1C=CN([C@@H]2O[C@H](CNC(=O)c3c[nH]c4scc[n+]34)[C@@H](O)[C@H]2O)C(=O)N1 (stereo partly specified)
protein: 2-C-methyl-D-erythritol 2,4-cyclodiphosphate synthase, PDB entry 3q8h
  Kd: 70000 nM (active)

## NC1C=CN([C@@H]2O[C@H](CO)[C@@H](O)[C@H]2O)C(=O)N1 (stereo partly specified)
protein: Peptidyl-tRNA hydrolase, PDB entry 4jwk
  Kd: 4.79 nM (active)
